# In PubChem BioAssay (Tox21):
# Records with an inconclusive call do not appear. Entries that show only a call come without a potency. Some compounds were tested as several samples or in several runs, with calls that do not always agree. Active and inactive are the calls of the source. Calls follow the shape of the dose curve; as a rule, active = well fitted cell-killing curve with a large enough effect in the repeat runs (not every such curve was filed as active); inconclusive = weak or mixed curves, or effect the other way; inactive = no such curve, though single readings can be large or run the other way.
# Assay: qHTS assay to identify small molecule antagonists of the farnesoid-X-receptor (FXR) signaling pathway - cell viability counter screen (AID 743221); also: nearly all actives have a fitted effect of over 50% in size
# Conditions: FXR-bla HEK293T viability, CellTiter-Glo luminescence, 16 h; series mostly up to 62.6 µM
# Excerpt: National Center for Advancing Translational Sciences [NCATS]
# NIH Chemical Genomics Center [NCGC]
# U.S. Environmental Protection Agency [EPA]
# National Institutes of Environmental Health Sciences [NIEHS]
# National Toxicology Program [NTP]
# U.S. Food and Drug Administration [FDA]
# The farnesoid-X-receptor (FXR), a nuclear hormone receptor, is highly expressed in liver, intestine, kidney and adrenal cortex. Natural ligands of FXR are the bile acids (Cholic acid, Chenodeoxy cholic acid etc). FXR is an important regulator of diverse metabolic pathways, including the bile acid homeostasis, lipid and glucose metabolisms. FXR regulates the expression of target genes by binding either as a monomer or as a heterodimer with the retinoid X receptor (RXR). Numerous studies have reported that FXR exerts protective function during cholestasis, diabetes, liver regeneration, and cancer. To identify compounds that inhibit FXR signaling, GeneBLAzer FXR-UAS-bla HEK 293T cell line (Invitrogen, Carlsbad, CA) containing a beta-lactamase reporter gene under the control of a UAS response element was used to screen the Tox21 10K compound library. The cytotoxicity of the Tox21 compound library against the FXR-bla cell line was tested in parallel by measuring the cell viability using CellTiter-Glo assay in the same wells.
# Tox21 Assay Protocol Summary:
# FXR-bla cells were dispensed at 5000 cells/5uL/well in 1536-well black wall/clear bottom plates using a Multidrop Combi (Thermo Fisher Scientific, Waltham, MA) dispenser. After the assay plates were incubated at 37 C and 5% CO2 for 5 h, 23 nL of compounds dissolved in DMSO, positive controls or DMSO only was transferred to the assay plate by a Pintool station (Kalypsys, San Diego, CA), followed by addition of 1 uL Chenodeoxycholic acid (50 uM, final concentration in the wells). The assay plates were incubated at 37C for 16 h. After 1 uL of LiveBLAzerTM B/G FRET substrate was added using a Bioraptr Flying Reagent Dispenser (FRD) workstation (Beckman Coulter, Indianapolis, IN), the plates were incubated at room temperature for 2 h, and fluorescence intensity was measured by an Envision plate reader (PerkinElmer, Shelton, CT). For cell viability readout that measures cytotoxicity, 4uL/well of CellTiter-Glo reagent was added into the assay plates using a Bioraptr FRD. After 30 min incubation at room temperature, the luminescence intensity in the plates was measured using a ViewLux plate reader (PerkinElmer).
# Potency is read from the fitted curve at half-maximal effect.
row,SMILES,Potency
1,CCCCCCCCCCCCO,inactive
2,O=[Se](O)O,inactive
3,C=C1C[C@H]2[C@@H]3C=C(C)C4=CC(=O)CC[C@]4(C)[C@H]3CC[C@]2(C)[C@@]1(OC(C)=O)C(C)=O,inactive
4,C=CC(=O)OCCCC,inactive
5,c1ccc2cc3ccccc3cc2c1,inactive
6,COc1ccc(-c2coc3cc(O)cc(O)c3c2=O)cc1,inactive
7,CC1=CC(C)(C)Nc2ccccc21,inactive
8,C=CN1CCCC1=O,inactive
9,Nc1ccc2c(c1)C(=O)c1ccccc1C2=O,inactive
10,[Na+],inactive
11,C=C[Si](OCCOC)(OCCOC)OCCOC,inactive
12,CC(=O)[C@@]1(O)CC[C@H]2[C@@H]3C[C@H](C)C4=CC(=O)C=C[C@]4(C)[C@@]3(F)[C@@H](O)C[C@@]21C,inactive
13,Nc1cc([N+](=O)[O-])ccc1C(=O)O,inactive
14,C/C=C/C(=O)N(CC)c1ccccc1C,inactive
15,CCCOCCO,inactive
16,CN(C)C,inactive
17,CC1(C)O[C@@H]2C[C@H]3[C@@H]4C[C@H](F)C5=CC(=O)C=C[C@]5(C)[C@@]4(F)[C@@H](O)C[C@]3(C)[C@]2(C(=O)CO)O1,inactive
18,c1ccc2c(c1)ccc1cc3c(ccc4ccccc43)cc12,inactive
19,Cc1cccc(Nc2ccccc2C(=O)O)c1C,inactive
20,NC[C@H](O)c1ccc(O)c(O)c1,inactive

row,SMILES,Potency
1,C1COCCN1,inactive
2,OC[C@H]1O[C@@H]2O[C@H]3[C@H](O)[C@@H](O)[C@@H](O[C@H]4[C@H](O)[C@@H](O)[C@@H](O[C@H]5[C@H](O)[C@@H](O)[C@@H](O[C@H]6[C@H](O)[C@@H](O)[C@@H](O[C@H]7[C@H](O)[C@@H](O)[C@@H](O[C@H]1[C@H](O)[C@H]2O)O[C@@H]7CO)O[C@@H]6CO)O[C@@H]5CO)O[C@@H]4CO)O[C@@H]3CO,inactive
3,O=S1(=O)CCCO1,inactive
4,CC(=O)OC(C)C,inactive
5,COC(=O)c1ccc(C)cc1,inactive
6,CC1(C)NC(=O)N(c2ccc([N+](=O)[O-])c(C(F)(F)F)c2)C1=O,inactive
7,COc1cc([C@H]2Oc3cc([C@H]4Oc5cc(O)cc(O)c5C(=O)[C@@H]4O)ccc3O[C@@H]2CO)ccc1O,inactive
8,Nc1ccc(O)c(N)c1,inactive
9,Cc1ccc(C)c(O)c1,inactive
10,CCC(=O)O[C@H]1[C@H](O[C@@H]2[C@@H](C)[C@H](O[C@H]3C[C@@](C)(OC)[C@@H](O)[C@H](C)O3)[C@@H](C)C(=O)O[C@H](CC)[C@@](C)(O)[C@H](O)[C@@H](C)C(=O)[C@H](C)C[C@@]2(C)O)O[C@H](C)C[C@@H]1N(C)C,32.5 µM (active) and inactive
11,CCCCCCCCCCCCCO,inactive
12,CC(C)[C@@H]1CC[C@@H](C)CC1=O,inactive
13,O=C1CCc2ccccc2O1,inactive
14,C=CC(C)(O)CCC=C(C)C (stereo not given),inactive
15,C=C[C@@]1(C)CC(=O)[C@]2(O)[C@@]3(C)[C@@H](O)CCC(C)(C)[C@@H]3[C@H](O)[C@H](OC(C)=O)[C@@]2(C)O1,1.74 µM (active)
16,C=CCOC(=O)C(=C)C,inactive
17,C[C@]12CC[C@@H]3c4ccc(O)cc4CC[C@H]3[C@@H]1CC[C@H]2O,inactive
18,COCCOCCOCCO,inactive
19,Cc1ccc2c(c1)C(=O)OC2=O,inactive
20,O=C(O)c1ccc(O)cc1,inactive
